# USP8 inh: blocks human USP8 ubiquitin-rhodamine cleavage; P40818; purified USP8, Ub-rhodamine cleavage fluorescence, 30 min; inhibition, % at 20 µM; 47,000 compounds, 4.2% hits; AID 1645853
# Target sequence (P40818 whole entry, looked up): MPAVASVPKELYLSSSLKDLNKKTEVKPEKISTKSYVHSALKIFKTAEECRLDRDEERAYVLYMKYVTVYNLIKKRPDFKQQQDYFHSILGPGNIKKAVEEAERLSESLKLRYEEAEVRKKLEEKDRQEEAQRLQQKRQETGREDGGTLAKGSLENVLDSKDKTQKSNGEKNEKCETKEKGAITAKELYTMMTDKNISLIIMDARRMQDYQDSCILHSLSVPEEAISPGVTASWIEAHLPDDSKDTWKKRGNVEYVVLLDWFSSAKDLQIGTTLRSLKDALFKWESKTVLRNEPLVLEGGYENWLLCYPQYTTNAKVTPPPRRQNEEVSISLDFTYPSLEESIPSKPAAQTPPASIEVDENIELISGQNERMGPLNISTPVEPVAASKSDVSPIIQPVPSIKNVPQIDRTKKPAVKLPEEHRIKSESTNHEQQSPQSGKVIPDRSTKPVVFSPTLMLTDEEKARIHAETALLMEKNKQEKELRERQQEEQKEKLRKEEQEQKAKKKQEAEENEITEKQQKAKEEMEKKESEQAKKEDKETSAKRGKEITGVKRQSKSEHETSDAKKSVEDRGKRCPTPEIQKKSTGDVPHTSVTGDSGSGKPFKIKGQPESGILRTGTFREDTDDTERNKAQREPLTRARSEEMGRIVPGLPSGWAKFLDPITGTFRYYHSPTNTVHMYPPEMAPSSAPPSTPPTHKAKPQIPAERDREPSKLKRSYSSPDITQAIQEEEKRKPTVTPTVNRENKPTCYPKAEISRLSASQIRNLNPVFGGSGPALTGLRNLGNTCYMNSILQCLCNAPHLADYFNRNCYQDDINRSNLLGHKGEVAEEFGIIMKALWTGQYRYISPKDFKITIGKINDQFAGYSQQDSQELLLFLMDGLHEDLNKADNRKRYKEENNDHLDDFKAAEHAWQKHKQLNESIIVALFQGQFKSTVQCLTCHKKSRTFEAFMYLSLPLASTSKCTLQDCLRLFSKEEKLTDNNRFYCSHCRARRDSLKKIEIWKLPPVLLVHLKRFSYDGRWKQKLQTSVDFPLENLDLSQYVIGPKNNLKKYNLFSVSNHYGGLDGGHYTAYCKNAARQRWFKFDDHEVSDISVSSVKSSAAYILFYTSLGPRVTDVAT
# UCHL1 inh: blocks human UCHL1 ubiquitin-rhodamine cleavage | P09936 | purified UCHL1, Ub-rhodamine cleavage fluorescence | inhibition, % at 20 µM | 47,000 compounds, 0.2% hits
# USP10 block: blocks human USP10 ubiquitin-rhodamine cleavage; Q14694; purified USP10, Ub-rhodamine fluorescence, 60 min; inhibition, % at 20 µM; 47,000 compounds, 1.1% hits
# USP7 block: human USP7 deubiquitinase inhibition; purified USP7, Ub-rhodamine cleavage fluorescence; 47,000 compounds, 0.3% hits; inhibition, % at 20 µM; Q93009; AID 1645854
# Starred values were filed as active, the others as inactive; / = no result shown. Compounds with a hit are over-represented: about 5% of the library has one in this group of screens. Rule as the data show it: active = inhibition above about 30%; inactive = the rest.
SMILES,USP8 inh,UCHL1 inh,USP10 block,USP7 block
Cc1cccc(S(=O)(=O)Nc2ccc3c(c2)N(C)C(=O)C(C)(C)CO3)c1,12.5,3.0,0.0,6.5
O=C(Nc1nnc2n1CCCS2)C1CCCCC1,-16.6,-1.6,0.4,-0.2
CN(C)c1nc2c(cc1C(=O)NCC1CC1)CCN(S(C)(=O)=O)CC2,13.0,1.9,0.1,3.2
Cc1cccc(NC(=O)Cn2cnc(-c3noc(-c4ccccc4)n3)c2)c1C,72.6*,6.9,25.7,24.1
CN(C)C(=O)c1sc2ncccc2c1C1CN(c2ccncn2)CCO1 (centres undefined),-29.0,-4.8,-5.3,-3.2
COc1ccc(Nc2nc(C)c3c(n2)CCCC3=O)cc1,5.7,0.8,1.0,-4.3
Cc1ccccc1C(=O)NC1CCN(CC(=O)Nc2cccc(F)c2)CC1,6.0,0.3,1.6,2.2
Cc1c(CNCc2ccc(F)cc2)c(C(=O)O)c(C)n1-c1ccccc1,43.4*,-6.9,-7.7,-10.1
COc1ccc(OC)c(-c2csc(N(CC3CCCO3)C(=O)c3ccc(C)cc3)n2)c1 (centres undefined),0.6,2.3,3.0,3.6
Cc1oc(C2CC2)cc1C(=O)N1CCC2(CC1)CC1(CO2)Nc2ccccc2-n2cccc21 (centres undefined),92.5*,9.0,3.9,9.2
COCCNC(=O)CSc1nnc(-c2c[nH]c3ccccc23)n1C1CC1,0.4,0.1,-0.4,-0.1
Cc1ccc(CNC(=O)c2c(O)c3cccc4c3n(c2=O)CC4)cc1,59.4*,-1.5,0.3,-0.6
O=C(CCCCCn1c(=O)[nH]c2ccccc2c1=O)NCCc1ccc(Cl)cc1,48.2*,-1.1,1.0,1.1
CC(C)C(=O)N1CCc2cc(-c3csc(NC(=O)CN4CCCCC4)n3)ccc21,-61.0,-13.4,-10.1,-8.2
Cc1ccc(NC(=O)Nc2ccc(C)n(CC(=O)Nc3cc(C)ccc3C)c2=O)cc1,70.1*,0.0,39.1*,17.2
Cc1ccc(C2/C(=C(\O)c3ccc(F)cc3)C(=O)C(=O)N2c2nc3ccc(F)cc3s2)cc1 (centres undefined),-12.5,-0.7,28.5,1.7
O=C(CC1C(=O)Nc2nc(-c3ccccc3)nn21)Nc1ccccc1 (centres undefined),1.3,-1.1,1.8,0.1
O=C(CSc1nc2ccncc2[nH]1)Nc1ccc(Br)cc1F,34.7*,-0.3,8.8,0.3
COCC(=O)Nc1cc(F)c2nc(N3CCOCC3)ccc2c1,88.7*,2.1,-6.3,-6.0
COc1ccc(/C=C2\NC(=O)[C@H]3Cc4ccccc4CN3C2=O)cc1,45.6*,0.4,10.2,9.9
Cc1[nH]n2c(=O)cc(Cc3ccccc3)nc2c1-c1ccccc1,-109.1,-5.3,5.6,-5.4
CN1CCN(C(=O)c2ccc(-c3ccc(NCc4ccccc4)nn3)cc2)CC1,-209.3,-2.4,-4.1,-1.3
COC(=O)c1cccc2nc3c(C(C)O)cccc3nc12 (centres undefined),-19.5,-5.1,-5.4,-0.8
O=C(NCC(=O)N1CCC2(CC1)NCCc1[nH]cnc12)c1ccc(-c2ccccc2)cc1,48.6*,-0.3,-2.3,-0.4
CCc1nc2c(NS(=O)(=O)c3ccc(F)cc3)cccn2n1,-10.5,-6.7,-9.5,-8.5
SMILES,USP8 inh,UCHL1 inh,USP10 block,USP7 block
CC(=O)Nc1cc(C(=O)NC(C)c2ccccc2)c2ccc(C)nc2c1 (centres undefined),10.7,-2.1,-5.6,-9.2
O=C(NCC1CCN(c2cc(-c3ccncc3)[nH]n2)CC1)C1CCCCC1,-158.1,-21.6,-5.6,-25.9
Cc1ccccc1NC(=O)Cn1c(=O)n(-c2ccc(CC(=O)NCCc3ccccc3)cc2)c(=O)c2sccc21,84.3*,8.0,51.0*,31.7*
O=C(c1cccc(F)c1)N1CCC(Nc2cccnc2)C1 (centres undefined),24.9,-22.8,-4.2,-44.7
COC1CCN([C@@H]2[C@@H](O)[C@H](Oc3ccccc3)C[C@H]2NC(C)=O)CC1,6.5,0.5,-4.4,4.4
N#CC1(c2ccccn2)Cc2ccccc2N2CCCC21 (centres undefined),-102.6,-19.5,-6.9,-16.7
COc1ccc(-n2ccc(=O)c(-c3nc(-c4ccccc4C)no3)n2)cc1,34.3*,2.5,5.4,14.7
Cc1cc2occ(CC(=O)N3CCCCC3c3nnc(-c4cnccn4)o3)c2cc1C (centres undefined),30.2*,1.6,-0.6,-2.7
COc1ccc(CNC(=O)Cn2c(=O)cc(-c3ccccc3)c3c(C)nn(-c4ccccc4)c32)cc1,16.4,2.6,3.1,3.6
Nc1ccc(NS(=O)(=O)c2ccc3c(c2)OCCCO3)cc1,32.9*,1.1,1.3,-1.1
O=C(CSc1nc2ccccc2[nH]1)Nc1cccc2c1OCCO2,-10.4,13.4,19.4,12.5
COc1cc(NC(=O)Cn2nc(-c3ccc(F)cc3)ccc2=O)ccc1-n1cnnn1,38.7*,10.9,50.6*,17.2
O=S(=O)(NCc1ccc2[nH]c3c(c2c1)CCCC3)c1ccccc1,34.3*,-19.1,-7.7,-24.0
O=C(NCc1cccc(Cl)c1)c1ccc(-c2nnc(-c3ccccc3)o2)cc1,93.3*,2.5,26.1,14.3
COc1ccccc1NCC(=O)N1c2ccccc2NC(=O)C1(C)C,33.7*,5.0,-0.2,6.4
CC(Sc1ncnc2nc[nH]c12)C(=O)Nc1ccc(Br)cc1F (centres undefined),73.6*,1.3,22.0,10.9
COc1ccc(CCNC(=O)Cn2ncc3ccc(C)cc32)cc1OC,0.2,0.6,-0.4,2.2
Cc1nc(SC(C)C(=O)Nc2ccccc2)c2sc3nc4c(cc3c2n1)COC(C)(C)C4 (centres undefined),9.8,1.6,2.4,-0.2
COc1ccc(NC(=O)Cn2cc(C(=O)c3ccc(F)cc3)c(=O)c3cc(C)ccc32)cc1,22.9,7.7,41.5*,16.0
Cc1cc(-c2cnc(NCc3ccc(F)cc3)nc2-c2ccco2)on1,34.6*,0.0,11.8,0.9
O=C(Cc1ccccc1F)Nc1nc(-c2ccco2)c(-c2ccco2)s1,73.9*,-58.8,-11.9,-90.9
CCn1c(=O)c2nscc2n(CC(=O)Nc2cccc(C)c2)c1=O,-3.0,-0.7,0.2,-0.1
O=C(Cc1ccccc1F)N1CCC2(CC1)CC1(CO2)Nc2ccccc2-n2cccc21 (centres undefined),93.5*,8.8,5.4,-6.0
O=c1[nH]c(=O)c2c(-c3ccc(-c4ccccc4)cc3)ccnc2[nH]1,75.9*,-7.1,-3.6,11.2
Cc1nc(N2CCCC2)ncc1C(=O)Nc1ccc(Cl)cc1,1.1,3.6,1.8,3.1
Cc1ccc(CNC(=O)C2CCCN(C(=O)c3cc(-c4cccnc4)n[nH]3)C2)cc1 (centres undefined),3.7,-1.0,1.3,1.4
COc1ccc(Cl)cc1NC(=O)Cn1c(=O)n(CCCCC(=O)NCCc2ccccc2)c(=O)c2ccccc21,42.2*,0.2,43.2*,1.7

# From PubChem
